Screens as filed in PubChem BioAssay.
Hsp90 block: displaces geldanamycin probe from tumor Hsp90. P07900. NCI-N417 lysate Hsp90, Cy3B-geldanamycin FP displacement. inhibition, % at 30 µM. actives 0.35% (n = 64,000);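 active means inhibition above 50%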;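 further: 0% = tracer plus lysate wells and 100% = tracer alone without lysate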
Cdc25B block: human M-phase inducer phosphatase 2 inhibition; P30305; recombinant Cdc25B, OMFP fluorescence Ex485/Em525; inhibition, %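 (compounds tested at 10 µM final in the well)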; actives 0.1% (n = 65,000); in the data active means inhibition above about 50%
BAP1 block: human BAP1 deubiquitinase inhibition | calls only at 20 µM | recombinant BAP1, Ub-AMC hydrolysis fluorescence kinetic; stronger effect = lower value | actives 0.48% (n = 72,000);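 active means activity remaining at or below 50% of control, provided the compound also passes the data quality filters; inactive means the rest, including low values that fail the filters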;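 further: 100% = DMSO wells rate and 0% = substrate alone blank rate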
MKP-1 inh: inhibitors of human MKP-1 phosphatase; P28562; recombinant MKP-1, OMFP hydrolysis fluorescence; inhibition, %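 (compounds tested at a single concentration somewhere between 10 and 100 µM)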; actives 0.15% (n = 65,000);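 active means inhibition above about 50%, limit read from the data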;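 further: 0% = DMSO max control wells and 100% = wells with enzyme stopped by NaOH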
Target sequence (P28562 whole entry, looked up): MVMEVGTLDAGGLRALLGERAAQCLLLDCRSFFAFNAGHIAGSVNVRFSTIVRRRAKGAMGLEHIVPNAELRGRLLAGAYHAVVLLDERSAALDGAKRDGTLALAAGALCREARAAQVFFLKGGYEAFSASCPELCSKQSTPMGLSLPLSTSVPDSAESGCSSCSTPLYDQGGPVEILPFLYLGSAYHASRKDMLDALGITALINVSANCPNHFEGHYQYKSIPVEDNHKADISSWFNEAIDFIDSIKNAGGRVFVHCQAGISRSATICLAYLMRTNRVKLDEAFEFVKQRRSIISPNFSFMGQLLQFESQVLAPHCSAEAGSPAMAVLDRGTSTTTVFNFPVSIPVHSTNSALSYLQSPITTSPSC
BAP1 inh confirm: BAP1 (human) enzyme inhibition, confirmed | shares compounds with BAP1 block | AID 753 | purified BAP1, Ub-ethyl ester hydrolysis, HPLC; stronger effect = lower value | % of control activity, % at 20 µM | actives 8% (n = 310);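 active means percent of control activity at or below 60%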
* hit, by the source's call. An excerpt weighted towards active compounds, which were near 1% of everything screened.

For CCOC(=O)c1c(C)oc2c1cc(O)c1ccccc12 the results were Hsp90 block 18, Cdc25B block -2, BAP1 block active, MKP-1 inh 25 and BAP1 inh confirm 79.
`O=c1c(O)c(-c2ccc(O)cc2O)oc2cc(O)cc(O)c12` gave Hsp90 block 30, Cdc25B block 20 and MKP-1 inh 16.
Screening COc1ccc(OC)c(NC2OC(=O)c3c2ccc(OC)c3OC)c1 (centres undefined) returned BAP1 block inactive.
`CSC1=C(C#N)C2(CCCC2)C(C#N)=C(N)N1` gave Hsp90 block -4, Cdc25B block 9, BAP1 block active, MKP-1 inh -7 and BAP1 inh confirm 77.
O=C(Nc1nnc(Cc2ccccc2)s1)c1ccccc1I was read as BAP1 block inactive.
Screening O=C(Nc1nc2c(cc3c4c(cccc42)CC3)s1)c1ccc(S(=O)(=O)N2CCc3ccccc32)cc1 returned BAP1 block inactive.
Screening O=C(NC12CC3CC(CC(C3)C1)C2)c1cc2nc(-c3ccco3)cc(C(F)(F)F)n2n1 returned Hsp90 block -4, Cdc25B block 3, BAP1 block active, MKP-1 inh 15 and BAP1 inh confirm 79.
Screening O=C(NCc1ccco1)c1cc2nc(-c3ccc4c(c3)OCO4)cc(C(F)(F)F)n2n1 returned Hsp90 block 4, Cdc25B block 13, BAP1 block active, MKP-1 inh 17 and BAP1 inh confirm 56*.
`O=C(Nc1nc(-c2ccccc2)c(C(=O)c2ccccc2)s1)c1cccc([N+](=O)[O-])c1` gave BAP1 block inactive.
Screening Cc1nc(N2CCN(c3ccccc3)CC2)nc2c1C(=O)CC(C)C2 (centres undefined) returned Hsp90 block -1, Cdc25B block -12, BAP1 block inactive and MKP-1 inh -15.
Screening COc1ccc(-c2cc(C(F)(F)F)n3nc(C(=O)NCc4ccco4)cc3n2)cc1 returned Hsp90 block -1, Cdc25B block -14, BAP1 block active, MKP-1 inh 6 and BAP1 inh confirm 111.
`CCC(=O)c1ccc(OCC(O)CN2CCN(S(=O)(=O)N3CCCCC3)CC2)cc1` (centres undefined) gave Hsp90 block -3, Cdc25B block -7, BAP1 block active, MKP-1 inh -10 and BAP1 inh confirm 83.
`CC(C)Oc1cccc(C(=O)Nc2ccc(Cl)c(-c3nc4ncccc4o3)c2)c1` gave BAP1 block inactive.
`CCCn1c(SCC(=O)Nc2sc(C)c(C)c2C(=O)OCC)nc2c1c(=O)n(C)c(=O)n2C` gave Hsp90 block -3, Cdc25B block -10, BAP1 block active, MKP-1 inh 6 and BAP1 inh confirm 99.
`Cc1nc(N2CCN(c3ccccc3)CC2)nc2c1C(=O)CC(c1ccccc1)C2` (centres undefined) gave Hsp90 block 0, Cdc25B block -7, BAP1 block active, MKP-1 inh -22 and BAP1 inh confirm 60.
`COc1ccc(C(=O)Nc2ccc(NC(=O)c3ccc(C(C)(C)C)cc3)cc2)cc1[N+](=O)[O-]` gave BAP1 block inactive.
COc1ccc(CNC(=O)c2nn3c(c2Cl)NC(c2cccs2)CC3C(F)(F)F)cc1 (centres undefined) was read as BAP1 block inactive.
For COc1ccccc1-c1coc2cc(O)cc(O)c2c1=O the results were Hsp90 block -4, Cdc25B block -1, BAP1 block inactive and MKP-1 inh 8.
Screening CC(C)c1ccc(-c2nnn(CCC(=O)O)n2)cc1 returned Hsp90 block 2, Cdc25B block -4, BAP1 block inactive and MKP-1 inh 2.
Screening CCn1c(=O)c(C(=O)NCCc2ccccc2)c(O)c2ccccc21 returned Hsp90 block -1, Cdc25B block -5, BAP1 block active, MKP-1 inh -16 and BAP1 inh confirm 104.
`COc1ccc(N=C2CCCN2CC(N)=O)cc1` gave Hsp90 block -2, Cdc25B block -3, BAP1 block active, MKP-1 inh 0 and BAP1 inh confirm 87.
CCNCCNC(=O)c1c(O)c2ccccc2n(CC)c1=O was read as Hsp90 block -3, Cdc25B block -2, BAP1 block inactive and MKP-1 inh 6.
Cc1cc(C)n(-c2ccc(C(=O)OCn3nnc4ccccc4c3=O)cc2)n1 was read as Hsp90 block -4, Cdc25B block 6, BAP1 block inactive and MKP-1 inh 4.
